Values joined by “and” are separate entries in the source; they are usually repeats but may differ in a detail not shown here. Equal values may be shown once. Screen size: about 320,000 compounds; about 1,400 (0.44%) were called active.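 Rule for the calls: active = percent inhibition above a per-plate cutoff, the plate mean of test compounds plus 3 SD (cut at about 30% in these data); inactive = the rest.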 The sample as a whole holds a higher share of actives than the screen did. A structure can be active in one record and inactive in another.

Female germline-specific tumor suppressor gld-1 (Caenorhabditis elegans), sequence (Q17339 whole entry, looked up): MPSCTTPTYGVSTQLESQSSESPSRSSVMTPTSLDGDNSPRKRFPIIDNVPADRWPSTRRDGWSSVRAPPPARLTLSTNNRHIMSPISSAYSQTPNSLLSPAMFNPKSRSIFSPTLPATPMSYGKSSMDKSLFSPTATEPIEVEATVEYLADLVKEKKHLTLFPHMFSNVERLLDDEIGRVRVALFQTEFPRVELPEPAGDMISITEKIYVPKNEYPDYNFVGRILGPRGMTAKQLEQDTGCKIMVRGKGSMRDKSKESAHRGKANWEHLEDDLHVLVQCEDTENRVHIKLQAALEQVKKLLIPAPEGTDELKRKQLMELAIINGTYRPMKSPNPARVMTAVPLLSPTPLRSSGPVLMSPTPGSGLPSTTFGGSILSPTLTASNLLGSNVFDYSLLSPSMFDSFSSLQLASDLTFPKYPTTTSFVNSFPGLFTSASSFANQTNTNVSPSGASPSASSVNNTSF

The assay has as its target Female germline-specific tumor suppressor gld-1 (Caenorhabditis elegans) (UniProt Q17339). Description: GLD-1/TGE RNA complex disruptors, primary screen, biochemical, fluorescence polarization (AID 2280).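 Note: 0% = DMSO wells with GLD-1 and probe and 100% = wells lacking GLD-1.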 To be noted: purified GLD-1 + fluorescein TGE RNA, at 5.96 µM, stronger effect = higher value.
Take `COC(=O)CCCC1=CC2=CC(=O)C(C)(OC(=O)c3cccs3)C(=O)C2=CN1c1cccc(C#N)c1` (configuration not stated): the inhibition was 38.1% (active). For the compound `CC/C(=N/Nc1ccccc1)c1cnnc(SC)n1`, the inhibition is 2.17% (inactive). As for `COc1ccccc1C1CCN(c2ccc([N+](=O)[O-])cn2)CC1`, the figure is 3.13% (inactive); as for `CN1c2ccc(C=O)c3c(C=O)ccc(c23)N(C)C1(C)C`, 134% (active). As for `C=CCSc1nnc2c(n1)-c1cccc3cccc-2c13`, the figure is -2.48% (inactive).

Regarding `NC(=O)c1ccc(-c2csnn2)cc1`, the inhibition is -0.25% (inactive). As for `O=C(OCCOCn1cc(Br)c(=O)[nH]c1=O)c1ccccc1`, the figure is 5.67% (inactive); as for `C=CCSc1nnc(N2C(=O)C(O)=C(C(=O)c3ccco3)C2c2ccc(F)cc2)s1` (configuration not stated), 44.5% (active). With `Cc1ccc2nc(N3C(=O)C(O)=C(C(=O)c4ccco4)C3c3cccc(O)c3)sc2c1` (configuration not stated) the figure was 0.27% (inactive); with `CC(=O)c1nnn(-c2ccc(Cl)cc2C#N)c1C`, 2.27% (inactive). As for `COc1cccc(NC(=O)C(=O)c2cn(CC(=O)N3CCOCC3)c3ccccc23)c1`, the figure is 9.65% (inactive); as for `N#C/C(=C/c1cccc([N+](=O)[O-])c1)c1nnc2n1CCCCC2`, -1.89% (inactive).

Take `CCN(CC(=O)Nc1ccccc1OC)C(=O)CC1CC2CCC1C2` (configuration not stated): the inhibition was -0.14% (inactive).

On to `Cc1nn(C(=O)c2ccoc2C)c(N)c1-c1ccccc1`, for which the inhibition is 126% (active). With `COc1ccc(N2C(=O)c3cccc4cccc(c34)C2=O)nn1`, the inhibition was 13.5% (inactive). Consider `C=CCN(Cc1nc(-c2cc(OC)c3c(c2)OCO3)oc1C)C1CCS(=O)(=O)C1` (configuration not stated), for which the inhibition is 3% (inactive). In the case of `COc1ccc(Cc2nnc(N/N=C/c3ccccc3O)[nH]c2=O)cc1OC`, the inhibition was 2.1% (inactive). With `CC1=CC2=NC(=O)/C(=C/c3coc4ccccc4c3=O)C(=N)N2O1` the figure was 32.9% (active); with `Cc1ccc(O)c(NC(=O)c2cc(-c3ccco3)on2)c1`, 1.89% (inactive).

For `COc1cc(N2CCCC2)c(OC)cc1/C=C(/C#N)c1cccc(Br)c1`, the inhibition is -45.9% (inactive). With `Oc1ccc(-c2onc3ccc(Cl)cc23)cc1` the figure was 8.29% (inactive); with `O=C(Nc1cccc(F)c1)N1C2CCC1CC(O)(c1cccnc1)C2` (configuration not stated), -5.02% (inactive); with `Cc1cccc(N=Nc2c(O)[nH]c3ccc(F)cc23)c1`, 67.5% (active). With `Cc1ccc(-c2nnc(Nc3ccc(C(=O)N(C)C)cc3)c3ccccc23)cc1S(N)(=O)=O` the figure was 6.66% (inactive); with `CCN(C[C@H]1N[C@@](CC)(C(=O)OC)[C@H]2C(=O)N(Cc3ccccc3)C(=O)[C@@H]12)S(=O)(=O)c1ccc(C(F)(F)F)cc1`, 7.64% (inactive); with `COc1ccc(CNC(=O)Cc2ccc(-c3ccccc3)cc2)cc1OC`, 11.5% (inactive). As for `Cc1[nH]c2ccccc2c1CCN(Cc1cccs1)C(=S)NC(C)(C)C`, the figure is 5.63% (inactive); as for `O=C1NC[C@@H](c2ccccc2)OC(=O)[C@H](Cc2ccc(F)cc2)CC/C=C/C[C@H]1CC(=O)N(CCO)Cc1ccccc1`, 3.17% (inactive); as for `O=C(NCC(c1cccs1)N1CCOCC1)c1cc(Cl)ccc1[N+](=O)[O-]` (configuration not stated), 1.88% (inactive).

Regarding `O=C1c2cccc(OCC(=O)N3N=C(c4cccs4)CC3c3ccc(F)cc3)c2CCN1Cc1ccccc1` (configuration not stated), the inhibition is -0.98% (inactive). As for `COc1cc(/C=C2\Oc3ccc(C#Cc4ccc(O)cc4)cc3C2=O)cc(OC)c1`, the figure is -7.59% (inactive); as for `C1=C(N2CCOCC2)/C(=C/c2nc3ccccc3[nH]2)CC1`, 72.7% (active).

In the case of `COc1ccc(/C=C/C(=O)c2cc(Br)ccc(=O)c2O)cc1`, the inhibition was -9.08% (inactive). As for `O=C1CCC(=O)N(c2ccccc2)N1`, the figure is 3.62% (inactive); as for `O=C(O)CCn1c(Cc2ccccc2)nc2ccccc21`, -2.47% (inactive); as for `Cc1ccc(CNC(=O)CC(NC(=O)c2ccccc2)c2ccccc2)cc1` (configuration not stated), 6.67% (inactive). With `CC(C)(C)NC(=O)CN1CCC(NC(=O)C23CC4CC(CC(C4)C2)C3)CC1` the figure was -2.46% (inactive); with `COCCN1C=C2C(=O)C(C)(OC(=O)C3CCCC3)C(=O)C=C2C=C1c1ccsc1` (configuration not stated), 23.1% (inactive); with `COc1cc2c(-c3ccc4c(c3)OCO4)c(-c3ccsc3)oc(=O)c2cc1OC`, 0.87% (inactive). As for `CCCn1c(C2CCCN2c2nc(-c3ccc(C)cc3)cs2)nc2cc(Cl)c(N3CCCCC3)cc21` (configuration not stated), the figure is 34.6% (active); as for `Cc1ccc(S(=O)(=O)c2c[nH]c3ccc(Cl)cc3c2=O)cc1`, 1.43% (inactive); as for `COC(=O)CSc1nc2ccccc2c(=O)n1Cc1ccccc1`, -3.39% (inactive).

Turning to `CC(C)N(C(=O)COC(=O)c1ccccc1C(=O)N1CCN(c2ccc(F)cc2)CC1)C(C)C`, the inhibition is 6.66% (inactive). With `CCOC(=O)c1cnc2nc(SCc3ccccc3Cl)[nH]n2c1=O`, the inhibition is -4.26% (inactive).

With `COC(=O)C1=CN(Cc2ccc(OC)cc2)C=C(C(=O)OC)C1c1ccc(O)c(OC)c1`, the inhibition is 4.18% (inactive). As to `O=C(NCc1cccs1)C(=O)NCC1OCCCN1S(=O)(=O)c1ccc(F)cc1` (configuration not stated), the inhibition is 1.56% (inactive).

As to `CCN(C[C@H]1N[C@@](CC)(C(=O)OC)[C@H]2C(=O)N(C)C(=O)[C@@H]12)C(=O)Nc1ccc(F)cc1`, the inhibition was 1.26% (inactive).

Turning to `CCOc1ccc(C(=O)NC2CCN(C(=O)Nc3ccccc3OC)CC2)cc1`, the inhibition was 0.46% (inactive).

In the case of `CC1CN(C(=O)CCC(=O)NCCCN2CCC(Cc3ccccc3)CC2)c2cc(Cl)ccc2O1` (configuration not stated), the inhibition was 5.77% (inactive). As for `O=C(NCCc1ccccc1)C1CCN(S(=O)(=O)c2ccc(Br)s2)CC1`, the figure is 4.67% (inactive); as for `COc1ccc(OCCCn2cccc2/C=C2/C(=N)N3OC(C)=CC3=NC2=O)cc1`, 3.29% (inactive); as for `CC(C)n1cnc2c(NCc3ccccc3)cc(N[C@@H](CO)Cc3ccccc3)cc21`, 43.8% (active). As for `COc1ccc(OC)c(C(=O)c2ccc(C(=O)N3CCN(Cc4csc(C)n4)CC3)cc2)c1`, the figure is -0.78% (inactive); as for `Cc1ccc(Cn2nnc3c(=O)[nH]c(C4CCN(S(=O)(=O)/C=C/c5ccccc5)CC4)nc32)cc1`, 1.59% (inactive); as for `O=S(=O)(c1ccc(-c2ccno2)s1)N1CCCCC1`, 0.96% (inactive). On to `O=c1cc(CO)oc(C(Nc2cccc([N+](=O)[O-])c2)c2ccccn2)c1O` (configuration not stated), for which the inhibition is 25.3% (inactive). As for `CCN1CCN(c2ccc(S(=O)(=O)N3CCCCC3)cc2NC(=O)Cc2c(Cl)cccc2Cl)CC1`, the figure is -0.26% (inactive). `Cc1oc2c(c1C(=O)N1CCOCC1)C(=O)c1ccccc1C2=O`: the inhibition was -4.37% (inactive). `Cc1ccccc1Nc1nc(N)nc(CSc2nnc3ccccn23)n1`: the inhibition is 35.3% (active). With `COc1ccccc1C(=O)N(C1=NC(C)CS1)c1ccc(Cl)cc1` (configuration not stated) the figure was 5.47% (inactive); with `CCN(c1ccc2c(c1)OCO2)S(=O)(=O)c1cc(Br)cc2c1N(C(=O)C1CC1)CC2`, 2.82% (inactive). With `CCCC1OC23CCCCC2C(C#N)(C#N)C1(C#N)C(=N)O3` (configuration not stated) the figure was 63.5% (active); with `CCOC(=O)c1cnc(SC)nc1Sc1ccc(Cl)cc1Cl`, 6.36% (inactive); with `COC(=O)[C@H]1[C@H]2C[C@H]3c4[nH]c5ccccc5c4CCN3C[C@@H]2CC[C@@H]1O`, 8.5% (inactive) and 48.8% (active). With `O=C(NC1CCCC1)C(=O)c1c[nH]c2ccccc12` the figure was 6.85% (inactive); with `CNC(=O)c1cccc2nc3ccccc3nc12`, 3% (inactive).

Consider `CCCN(CC(=O)Nc1ccccc1OC)C(=O)CCC(=O)c1ccc(F)cc1`, for which the inhibition was 54.8% (active). In the case of `N#CC1=C(N)C(C#N)(C#N)[C@H](c2ccsc2)[C@H]2COCC=C12`, the inhibition was 34.7% (active). As for `NS(=O)(=O)c1ccc(N=Nc2c(O)[nH]c3ccc(Br)cc23)cc1`, the figure is 15.6% (inactive); as for `CCOC(=O)c1cccc(NC(=O)CN2C(=O)C3CC=CCC3C2=O)c1` (configuration not stated), 4.12% (inactive). As for `O=C(CSc1ccc2nnc(-c3ccccc3)n2n1)N1CCCc2ccccc21`, the figure is -1.09% (inactive). With `Brc1ccc(C2=CC(c3ccco3)n3ncnc3N2)cc1` (configuration not stated) the figure was 158% (active); with `Cc1ccc(NC(=O)C(=O)NCc2ccc(/C=N/NC(=O)c3c(C)nc4cc(C)ccn34)o2)cc1`, 1.79% (inactive); with `COc1ccccc1CNC(=O)c1ccc(Cl)c(S(=O)(=O)N2CCCC2)c1`, 0.54% (inactive). For `N/C(=N\OC(=O)CCn1cccc(C(F)(F)F)c1=O)c1ccc(OC(F)(F)F)cc1`, the inhibition was -1.66% (inactive). With `CNS(=O)(=O)c1ccc(NC(=O)C2CC(=O)N(c3ccc(Cl)cc3)C2)cc1` (configuration not stated) the figure was 1.34% (inactive); with `CC1CCCCC1NC(=O)COC(=O)Cc1ccc(Cl)cc1` (configuration not stated), 0.1% (inactive); with `CC(NC(=O)CSc1nc2c(cc1C#N)CN(C)CC2)c1ccccc1` (configuration not stated), 35.9% (active). Consider `CNC(=S)NNC(=O)c1cccn(Cc2ccccc2)c1=O`, for which the inhibition is 3.04% (inactive). As for `COC(=O)C1=C(NC(=O)C(C)(C)C)CCS1`, the inhibition is 5.48% (inactive). With `Cc1cc2nc3c(=O)n(Cc4ccccc4)c(=O)[nH]c3nc2cc1N` the figure was 190% (active); with `Cc1ccc(NC(=O)C(C)c2cccc(C(=O)c3ccccc3)c2)cc1` (configuration not stated), 2.46% (inactive).

Consider `COC(=O)c1cn(C)c2ccc(S(=O)(=O)N3CC(C)CC(C)C3)cc2c1=O` (configuration not stated), for which the inhibition is 3.86% (inactive). With `Cc1cccc(N2C(=O)SC(SC(=Nc3ccccc3)Nc3ccccc3)C2=O)c1` (configuration not stated) the figure was 10.3% (inactive); with `CC1OC2C(OC1C)N(S(C)(=O)=O)CCN2S(C)(=O)=O` (configuration not stated), 3.56% (inactive); with `O=c1[nH]c(=O)c2nc3ccccc3nc2[nH]1`, 48.7% (active). As for `Cc1ccc(OCCNC(=O)CNC(=O)c2ccc(C)c(C)c2)cc1`, the figure is -0.98% (inactive); as for `CCOC(=O)C(C)n1cnc2c(nnn2-c2ccc(F)cc2)c1=O` (configuration not stated), 2.21% (inactive); as for `CC1(C)Cc2c(C#N)c(SCc3nc4ccccc4[nH]3)nc(N3CCOCC3)c2CO1`, -7.37% (inactive).

For the compound `O=C(COC(=O)c1ccncc1)Nc1ccc2c(c1)OCO2`, the inhibition was -0.85% (inactive). With `Cc1cc(N2C(=O)C(O)=C(C(=O)c3ccc(C)o3)C2c2ccc(OCc3ccccc3)cc2)no1` (configuration not stated) the figure was 12.7% (inactive); with `CSc1cccc(NC(=O)CN2C(=O)COc3ccc(S(=O)(=O)N4CCOCC4)cc32)c1`, -0.09% (inactive).

These data come from PubChem BioAssay AID2280 (The Scripps Research Institute Molecular Screening Center, 2010).
